Source: PubChem BioAssay (National Center for Advancing Translational Sciences (NCATS))
This is a sample that favours compounds with a hit; in the whole collection about 15% have one here.
RORgamma inh – qHTS for inhibitors of ROR gamma transcriptional activity. Nuclear receptor ROR-gamma (Mus musculus), P51450. Drosophila S2 Gal4-RORgamma UAS-luciferase reporter, 20 h. Potency, µM (top dose mostly 53.6 µM), for inactives: at the highest dose activity change, negative = inhibition, most hits filed as inhibitors. actives 5.4% (n = 310,000). AID 2551, 2010; further: nearly all actives have a fitted effect of over 60% in size
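A Gal4/UAS one-hybrid system in insect cells: metallothionein-promoter Gal4–ROR gamma fusion plus Photinus luciferase reporter. Copper sulfate 700 uM final, 20 hr ambient incubation, luminescent detection after 10 min with reagent.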
DT40 TDP1 no CPT – qHTS for Inhibitors of human tyrosyl-DNA phosphodiesterase 1 (TDP1): qHTS in cells in absence of CPT; actives 15% (n = 420,000); AID 686978, 2013; DT40 Tdp1-/- hTDP1 cells, no CPT, ATP luminescence, 48 h; Potency, µM (doses to about 46.2 µM), inactives show at the top dose activity change, negative = growth inhibition, most hits filed as inhibitors; further: nearly all actives have a fitted effect of over 55% in size
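Chicken DT40 Tdp1-/- cells stably complemented with human TDP1 were seeded at 400 cells/well with DMSO in place of 20 nM camptothecin. After compound pinning, cells grew at least 48 hr at 37 °C; viability read by CellTiter-Glo luminescence.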
ELG1 DNA repair – qHTS screen for small molecules that inhibit ELG1-dependent DNA repair in human embryonic kidney (HEK293T) cells expressing luciferase-tagged ELG1. HEK293T ELG1-luciferase reporter, luminescence, 16 h; DNA damage induced by 5-fluorouridine. Potency, µM (top dose mostly 46.1 µM), for inactives: at the top dose activity change, negative = inhibition, actives largely listed as inhibitors. actives 2.3% (n = 330,000); further: nearly all actives have a fitted effect of over 55% in size
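Reporter activity after DNA damage by 5-fluorouridine is monitored. Compound-treated cells incubate 16 hr at 37 °C, then ONE-Glo is added for 30 min before luminescence reading.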
ALOX12 inh – Primary qHTS assay for inhibitors of human arachidonate 12S-lipoxygenase (ALOX12): Round 2; AID 1671190, 2021; Potency, µM (highest dose often 108 µM), without a hit: top-dose activity change, negative = inhibition, most hits filed as inhibitors; purified 12hLO, xylenol orange hydroperoxide absorbance; actives 1.1% (n = 580,000)
Target sequence (P18054 whole entry, looked up): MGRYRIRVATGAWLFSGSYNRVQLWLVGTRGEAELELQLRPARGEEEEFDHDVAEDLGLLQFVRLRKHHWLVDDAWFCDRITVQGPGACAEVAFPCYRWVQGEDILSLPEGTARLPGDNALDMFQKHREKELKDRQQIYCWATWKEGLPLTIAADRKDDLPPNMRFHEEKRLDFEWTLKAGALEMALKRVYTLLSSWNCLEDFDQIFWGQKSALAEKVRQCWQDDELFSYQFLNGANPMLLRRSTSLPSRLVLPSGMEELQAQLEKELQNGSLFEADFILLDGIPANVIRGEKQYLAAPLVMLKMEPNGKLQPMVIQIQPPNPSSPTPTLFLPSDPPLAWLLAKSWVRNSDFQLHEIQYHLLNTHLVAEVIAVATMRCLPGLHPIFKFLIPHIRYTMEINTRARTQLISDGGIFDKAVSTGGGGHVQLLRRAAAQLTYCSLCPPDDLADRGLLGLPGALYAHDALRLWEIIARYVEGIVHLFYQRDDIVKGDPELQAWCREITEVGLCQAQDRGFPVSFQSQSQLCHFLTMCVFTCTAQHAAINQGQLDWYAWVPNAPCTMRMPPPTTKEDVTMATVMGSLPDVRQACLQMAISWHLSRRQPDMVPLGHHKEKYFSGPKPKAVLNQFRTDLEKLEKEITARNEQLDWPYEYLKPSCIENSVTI
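Purified human 12hLO at 150 nM in 25 mM Hepes, 0.01% Triton X-100, pH 7.0, preincubated 15 min at room temperature with compound. Reaction started with 40 uM arachidonic acid, 30 min at room temperature. Hydroperoxide measured by Fe-xylenol orange, 573/405 nm absorbance ratio.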
TDP1 cell CPT – qHTS for Inhibitors of human tyrosyl-DNA phosphodiesterase 1 (TDP1): qHTS in cells in presence of CPT. chicken DT40 Tdp1-/-;hTDP1 cells + 20 nM CPT, ATP luminescence, 48 h. Potency, µM (series often up to 46.2 µM), inactives show top-dose activity change, negative = growth inhibition, hits mostly inhibitors. actives 12% (n = 420,000); further: nearly all actives have a fitted effect of over 55% in size
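Cell growth measured by CellTiter-Glo luminescence after a minimum 48 h, 37 C compound exposure with 20 nM CPT in Tdp1-knockout DT40 cells stably expressing hTDP1, seeded 400/well; qHTS titration format.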
Gal4-VP16 FLuc – VP16 counterscreen qHTS for inhibitors of ROR gamma transcriptional activity; Drosophila S2 Gal4-VP16 UAS-luciferase, luminescence, 20 h; Potency, µM (titrated, usually from 53.6 µM), for inactives: at the top dose activity, negative = inhibition, hits mostly inhibitors; actives 3.5% (n = 310,000); AID 2546, 2010;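 further: Gal4-VP16 expression switched on by copper sulfate through the metallothionein promoter; nearly all actives have a fitted effect of over 50% in size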
* marks the source's active call; other numbers are inactive results; ? = inconclusive; · = not tested or not shown; [ ] = another dose, or the depositor's remark. The call rests on the fitted dose curve; in most records, active means well fitted curve in the direction sought with a large enough effect; inconclusive means small, poorly fitted or top-dose-only effect, or another doubt; inactive means no such curve, though single readings can be large; an effect the other way counts as inactive or inconclusive. On the % scale 0 is the no-effect control and ±100 the full control effect; potency means the concentration at half of the fitted maximal effect.

SMILES	RORgamma inh	DT40 TDP1 no CPT	ELG1 DNA repair	ALOX12 inh	TDP1 cell CPT	Gal4-VP16 FLuc
CC(=O)Nc1ccc2nc(NC(=O)c3ccc([N+](=O)[O-])o3)sc2c1	?	?	20.6µM*	19.2%	?	10µM*
CCn1c(=O)c([N+](=O)[O-])c(Cl)c2ccccc21	7.94µM*	2.59µM*	-1.1%	·	2.91µM*	8.91µM*
Cc1ccc(CN(C(=O)c2ccco2)c2ccc(CC(=O)NCC3CCCO3)cc2)cc1 (stereo not given)	·	·	·	-18.0%	·	·
CCCCn1c(CN2CCN(c3ccccc3)CC2)nc2c1c(=O)n(C)c(=O)n2C	-7.4%	2.31µM*	?	8.0%	1.46µM*	6.31µM*
Cc1cc(N2CCCCC2)n2ncc(-c3ccc(Cl)cc3)c2n1	37.0%	?	?	0.0%	13µM*	?
CN(Cc1ccc(-c2ccccc2)cc1)C(=O)Cc1ccc(F)cc1	·	·	·	-21.9%[176 µM]	·	·
Cc1nc2cccnc2n1-c1cc(C(=O)Nc2ccc(F)cc2Cl)ccc1Cl	·	·	·	-4.2%	·	·
COc1ccc(N2CSC3=C(C#N)C(c4cc(OC)ccc4OC)CC(=O)N3C2)c(OC)c1 (stereo not given)	?	?	-25.2%	·	?	?
COC(=O)[C@@]12CCCCN1[C@H](c1ccc(-c3ccccc3)cc1)[C@H]1C(=O)N(C)C(=O)[C@H]12	·	?	?	-5.6%	?	·
CC(C#N)OC(=O)c1ccccc1C(=O)c1cccs1 (stereo not given)	·	·	·	34.0%	·	·
Cc1ccc(C)c(N2CCN(C(=O)c3cc4c(=O)n(Cc5ccco5)ccc4nc3C)CC2)c1	·	16.4µM*	·	?	?	·
O=C(CCNC(=O)c1ccccc1Cl)NN=Cc1ccccc1[N+](=O)[O-]	·	?	1.5%	-8.8%	?	·
CC[C@H](C)C1OC(=O)[C@@H](C)[C@@H](CC)NC(=O)[C@H](C)N(C)C(=O)C(C)(C)C(=O)C(C)NC(=O)[C@H](Cc2ccc(OC)cc2)N(C)C(=O)[C@H](C(C)C)N(C)C(=O)CNC(=O)[C@H](CC(C)C)N(C)C(=O)CNC1=O (stereo not given in full)	·	0.184µM*	·	·	0.146µM*	·
O=C1NC(Cc2ccc(O)cc2)c2nc3ccc(Cl)cc3c(=O)n2-c2cc3ccccc3cc21 (stereo not given)	·	5.17µM*	·	-87.8%	6.51µM*	·
Cc1sc2nc(SCC(=O)N(C)Cc3ccccc3)n(-c3ccccc3)c(=O)c2c1C	32.7%	?	-0.8%	-11.8%	?	2.1%
COc1ccc(-c2nc(-c3nnn4c3COC(c3ccccc3Cl)C4)no2)cc1F (stereo not given)	·	·	·	41.4%	·	·
CCOC(=O)C1=C(CNCc2ccccc2Cl)NC(=O)NC1c1cc(C)ccc1C (stereo not given)	·	·	·	9.4%	·	·
S=C(c1ccc(Br)cc1)N1CCCC1	-14.3%	-9.7%	9.7%	-14.7%	3.5%	1.8%
OCC1(Cc2ccccc2)CCN(Cc2cnc(-c3ccc(Cl)cc3)nc2)CC1	23.0%	23.1µM*	29.0%	?	?	2.2%
COC[C@@H]1CN(C(=O)c2ccccc2)C[C@H]1c1nc(C2CC2)no1	·	·	·	14.5%	·	·
Cc1ccc(S(=O)(=O)N2CCN(CCNC(=O)c3cccc(C(F)(F)F)c3)CC2)cc1	·	·	·	28.2µM*	·	·
Cc1c(CC(=O)N2CCN(C(=O)C3COc4ccccc4O3)CC2)c(=O)oc2cc(O)ccc12 (stereo not given)	1.3%	3.1%	0.731µM*	-8.3%	2.0%	1.2%
Cc1ccc(CCC(=O)Nc2cccc3cccnc23)c(C)c1	·	·	·	8.2%	·	·
COC(CNC(=O)c1cc(Nc2cc(C)cc(C)c2)nc2ccccc12)OC	·	·	·	1.7%	·	·
O=C(NNC(=S)Nc1ccccc1Cl)C1CC1	11.2µM*	-23.2%	18.7%	-5.4%	6.6%	?
SMILES	RORgamma inh	DT40 TDP1 no CPT	ELG1 DNA repair	ALOX12 inh	TDP1 cell CPT	Gal4-VP16 FLuc
O=C(CSc1nc(-c2ccccc2)nc2c1Cc1ccccc1O2)N1CCCCC1	·	11.6µM*	·	-19.6%	10.3µM*	·
Cc1cc2c(c(=O)n1CCc1ccccc1)C(c1cccc(Cl)c1)C(C#N)=C(N)O2 (stereo not given)	·	·	·	-17.0%	·	·
COc1ccc(Cn2nccc2NC(=O)c2cc(=O)c3cc(C)ccc3o2)cc1	·	·	·	11.6%	·	·
CCN1/C(=C\C=C2\C(=O)N(c3ccccc3)C(=S)N2C)Sc2ccccc21	-12.7%	10.3µM*	8.4%	?	?	-0.9%
COC(=O)CS(=O)(=O)c1nc2ccccc2nc1N1CCCCC1	·	13µM*	·	0.0%	20.6µM*	·
CN1CCN(C(=O)CCN2C(=O)/C(=C\c3ccccc3F)SC2=S)CC1	5.62µM*	?	2.4%	?	-103.9%	-16.8%
C#CCn1c(S(=O)(=O)Cc2ccc(F)cc2)nc(-c2ccccc2)c1-c1ccccc1	4.3%	10.3µM*	-2.0%	-4.2%	14.6µM*	3.8%
CN(CC(=O)Nc1ccc(OC(F)(F)F)cc1)C(=O)c1ccccc1SCC(=O)N1CCCC1	·	?	·	-0.5%	23.1µM*	·
S=C(NC1CCCCC1)N(CCc1ccccc1)CCc1ccccc1	10µM*	?	4.4%	?	?	10µM*
COC(=O)C(CC(C)C)NC(=O)C(Cc1ccccc1)NC(=O)OC(C)(C)C (stereo not given)	·	·	·	26.7%	·	·
Cc1ccc(C(C)C)cc1S(=O)(=O)NCc1cccnc1	?	?	?	25.6%	-19.9%	17.8µM*
O=C1/C(=C/c2ccc(C(F)(F)F)cc2)CCc2ccccc21	·	·	·	-1.5%	·	·
COc1ccc(-c2csc(-c3c(N)c(C(=O)c4ccccc4)n4ccccc34)n2)cc1	·	?	·	5.0%	-28.8%	·
COc1cc(OC)cc(C(=O)NNC(=S)NCc2ccco2)c1	-40.9%	-22.7%	-15.8%	0.2%	-20.5%	-21.0%
CCCn1nnnc1NC(=O)c1ccc2ccccc2c1	1.58µM*	18.4µM*	?	-13.2%	?	1µM*
CCCOc1ccc(NC(=O)CC2C(=O)N(CC)C(=S)N2CCCN2CCN(Cc3ccccc3)CC2)cc1 (stereo not given)	?	14.6µM*	?	?	14.6µM*	?
CN1C(=O)/C(=C/c2cccc([N+](=O)[O-])c2)C(=O)N1c1ccccc1	-1.8%[1.91 µM]	?	?	39.8µM*	?	?
